Screening data from PubChem BioAssay.
RGS12 GoLoco inh – blocks human Gai1 binding to RGS12 GoLoco peptide, red readout; Gai1:RGS12 GoLoco peptide FP, rhodamine, 10 min; AID 880; 230,000 tested, 0.44% active; Potency, µM (series often up to 61.6 µM), actives largely listed as inhibitors; P63096; active means well fitted inhibition curve with a large enough effect, not every such curve was filed as active; inactive means no such curve, though single readings can be large or run the other way; further: nearly all actives have a fitted effect of over 30% in size
GCN5L2 inh – GCN5L2 (KAT2A) acetyltransferase inhibition | Potency, µM (top dose mostly 58.9 µM), actives largely listed as inhibitors | Q92830 | GCN5L2 HAT assay, ThioGlo1 CoA-SH fluorescence | 390,000 tested, 0.21% active
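qHTS, 1536-well. 20nM enzyme, pH 7.5 HEPES/EDTA/Tween-20 buffer; 15 min compound preinc., RT. Start: 75uM H3(1-25), 70uM AcCoA, 50uM ThioGlo1. Read Ex340/Em540 at t=0 (autofluorescence flag) and t=20 min.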
TR SRC2 fluor cs – counter-screen for TRb-SRC2 inhibitors: fluorescence interference | TRb/SRC2 Texas Red total fluorescence interference | Potency, µM (doses to about 106 µM) | 280,000 tested, 0.29% active; active means well fitted curve in either direction with a large enough effect; inconclusive means small, poorly fitted or top-dose-only effect
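Human TRb ligand-binding domain at 0.6 uM with 20 nM Texas Red SRC2 peptide in Tris buffer containing 1 uM T3 and 5% DMSO, incubated with compound 5 h at ambient temperature. Total fluorescence (555/632 nm) calculated as parallel + 2 × perpendicular.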
VDR inh – blocks the human vitamin D receptor; P11473; VDR-SRC2-3 peptide fluorescence polarization, 2 h; Potency, µM, usual class: inhibitors; 400,000 tested, 0.93% active; AID 504847
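The screen uses fluorescence polarization to detect compounds that interfere with recruitment of the SRC2-3 coactivator peptide to VDR; plates are read after 2 h at room temperature.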
TRb SRC2 PPI – inhibitors of human thyroid hormone receptor beta-SRC2 interaction; P10828; TRbeta-SRC2 peptide binding, fluorescence polarization; receptor liganded with 1 µM T3; Potency, µM (highest dose often 106 µM), usual class: inhibitors; 280,000 tested, 0.065% active; AID 1469; further: nearly all actives have a fitted effect of over 50% in size
Target sequence (P10828 whole entry, looked up): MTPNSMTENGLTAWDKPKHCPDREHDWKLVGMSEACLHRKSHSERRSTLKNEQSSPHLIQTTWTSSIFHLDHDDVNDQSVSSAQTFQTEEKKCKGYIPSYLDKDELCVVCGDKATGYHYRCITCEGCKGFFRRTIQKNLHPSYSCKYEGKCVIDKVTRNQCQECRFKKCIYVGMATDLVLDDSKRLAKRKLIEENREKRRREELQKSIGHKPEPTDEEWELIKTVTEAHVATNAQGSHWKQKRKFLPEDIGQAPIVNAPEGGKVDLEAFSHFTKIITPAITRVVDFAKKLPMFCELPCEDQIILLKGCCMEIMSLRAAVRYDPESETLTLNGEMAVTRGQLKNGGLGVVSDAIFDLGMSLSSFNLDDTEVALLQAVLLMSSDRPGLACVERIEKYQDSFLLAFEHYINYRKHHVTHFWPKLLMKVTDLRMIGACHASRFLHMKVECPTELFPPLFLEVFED
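Each compound concentration gave % activity, normalized to unbound and bound Texas Red SRC2 controls, from polarization read after 5 hr ambient incubation with T3-loaded human TRb LBD.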
Numbers stand for hits; – = inactive; ? = inconclusive; · = no result given; ! = not active in a repeat; [ ] = another dose, or the depositor's remark. Hits are enriched below; roughly 1.2% of the tested compounds scored in any of these assays. Unless noted, the call rests on the fitted dose curve; in most records, active means well fitted curve in the direction sought with a large enough effect; inconclusive means small, poorly fitted or top-dose-only effect, or another doubt; inactive means no such curve, though single readings can be large; an effect the other way counts as inactive or inconclusive.

SMILES	RGS12 GoLoco inh	GCN5L2 inh	TR SRC2 fluor cs	VDR inh	TRb SRC2 PPI
CCOC(=O)C1=C(C)N=c2s/c(=C\c3ccc(OCC(=O)O)cc3)c(=O)n2C1c1ccccc1OC (configuration not stated)	·	–	·	?	·
OCC1(CO)COC(C(Cl)(Cl)Cl)OC1	·	–	–	–	–
C=Cc1ccccc1Br	·	·	–	·	–
CC(=O)c1c(COC(=O)c2cccnc2)nc2ccccc2[n+]1[O-]	8.91µM	–	–	–	–
COc1ccc2nc(NCN3C(=O)c4ccccc4C3=O)sc2c1	–[14.2 µM]	·	·	·	·
Cc1ccc(C(=O)c2ccccc2)cc1	·	·	–	·	–
CCN(CC)c1ccc(/C=N/NC(=O)c2ccc(O)cc2)cc1	–	–	–	–	–
CN(C)c1ccc(/C=C/c2ccc3ccccc3[n+]2C)cc1	–	–	–	–	?
CCC(=O)Nc1cc2c(cc1C(=O)c1ccccc1)OCCO2	–	–	28.2µM[fluorescent]	–	?
COc1ccc(/C=N/Nc2nc(=O)[nH]nc2C)cc1[N+](=O)[O-]	–	–	–	–	–
COc1cc(O)c2c(O)c3c(c4c2c1[C@@]1(C4)C(C)=CCCC1(C)C)[C@H](O)[C@@]1(O)CC(=O)C(C(N)=O)=C(O)[C@]1(O)C3=O	–[14.2 µM]	·	·	·	·
O=C(NCc1cccnc1)/C(=C/c1ccc(-c2ccc(Cl)cc2)o1)S(=O)(=O)c1ccccc1	–	–	–	22.4µM	–
Cc1ccc(NC(=O)c2sc(=S)n(-c3cc(C)ccc3F)c2N)cc1	–	–	–	89.1µM	–
COc1ccc2[nH]c(O)c(N=O)c2c1	15.8µM	–	–	–	–
CC(=O)Nc1ccc2c(c1)Cc1cc(N3C(=O)C=CC3=O)ccc1-2	·	·	·	28µM	·
Cc1ccc(CN(C)C(=O)c2cc(COc3cccc(C(F)(F)F)c3)on2)o1	·	–	·	89.1µM	·
O=C(O)[C@@H]1[C@H](C(=O)O)[C@H]2C(=O)C=C[C@H]1N2Cc1ccccc1	–[14.2 µM]	·	·	·	·
O=C(c1ccccc1)c1c2c(cc3sc4ccccc4[n+]13)-c1cccc3cccc-2c13	1.26µM	–	–	–	–
COc1ccc(C2N=C(Nc3nc4ccccc4o3)NC3=C2C(=O)CC(C)(C)C3)cc1 (configuration not stated)	·	·	·	–	·
Cn1c(=O)c2[nH]c(N=NNc3ccccc3F)nc2n(C)c1=O	–	–	–	79.4µM	–
CC[C@H](C)[C@H](NC(=O)[C@H](Cc1cnc[nH]1)NC(=O)[C@@H](NC(=O)[C@H](CCCNC(=N)N)NC(=O)[C@H](CCCCN)NC(=O)[C@H](CCCNC(=N)N)NC(=O)[C@H](CCCCN)NC(=O)[C@@H](N)CC(N)=O)[C@@H](C)CC)C(=O)NCC(=O)N1CCC[C@H]1C(=O)NCC(=O)N[C@@H](CCCNC(=N)N)C(=O)N[C@@H](C)C(=O)N[C@@H](Cc1ccccc1)C(=O)N[C@@H](Cc1ccc(O)cc1)C(=O)N[C@H](C(=O)N[C@H](C(=O)N[C@@H](CCCCN)C(=O)N[C@@H](CC(N)=O)C(=O)N[C@H](C(=O)N[C@H](C(=O)NCC(=O)N[C@H](C(=O)N[C@H](C(=O)N[C@@H](CS)C(=O)O)[C@@H](C)CC)[C@@H](C)O)[C@@H](C)CC)[C@@H](C)CC)[C@@H](C)O)[C@@H](C)O	·	–	–	–	–
N#C/C(=C/c1ccccc1)C(=O)NCc1ccccc1	–	–	–	–	–
CCOc1ccc(C=NNc2ccc(S(=O)(=O)Nc3ccccc3C(=O)O)cc2[N+](=O)[O-])cc1OC	·	?	·	–	·
Cc1cccc(S(=O)(=O)c2cn(C)c3cc(N4CCN(c5ccccc5)CC4)c(F)cc3c2=O)c1	·	–	56µM[quencher]	–	?
COCCCNc1c2c3c(cccc3[nH]c1=O)C(=O)c1ccccc1-2	4.5µM	?	?	–	?
SMILES	RGS12 GoLoco inh	GCN5L2 inh	TR SRC2 fluor cs	VDR inh	TRb SRC2 PPI
Cc1ccc(/C=C/C(=O)N2CC(=O)Nc3ccccc32)o1	–	22µM	–	–	–
CCOc1ccccc1NC(=O)Cc1coc2ccc(C)cc12	–	–	–	–	–
COC(=O)C/C=C\[C@@H](C)[C@@H](CO)NS(=O)(=O)c1ccc(C)cc1	·	·	–[11.2 µM]	·	–[11.2 µM]
CCS(=O)(=O)c1ccc(O)c(Nc2cc(C)nc(SC)n2)c1	·	–	0.1µM[quencher]	–	–
O=C(c1ccccc1)c1cc(Cl)ccc1N1C(=O)C=CC1=O	–	?	–	25.1µM	–
O[C@@H]1CCN2Cc3ccccc3N=C12	·	?	–	3.5µM	–
O=C(CSc1nc(-c2ccc(F)cc2)nc2c1Cc1ccccc1O2)Nc1cccc(C(=O)O)c1	–	13µM	–	–	–
NC(=O)C1CCN(C(=O)CC(c2ccccc2)c2ccccc2)CC1	·	31.6µM	·	–	·
Nc1ccc(N2CCOCC2)c(S(=O)(=O)Nc2ccccc2Cl)c1	·	–	·	–	·
Cc1ccc(C(=O)CSc2nnc(-c3ccco3)n2Cc2ccccc2)cc1	–	–	–	?	–
Cc1noc(C)c1-c1ccc2ncnc(NCc3cccc(C(F)(F)F)c3)c2c1	·	·	–	·	–
c1csc(CNc2ncnc3ccc(-c4ccoc4)cc23)c1	–	–	·	32µM!	·
CC1=C(c2ccc(NN=C(C#N)C#N)cc2)NNC(=O)C1	·	–	·	20µM	·
Cc1ccc(-c2nc(-c3nccc4ccccc34)oc2-c2ccccc2)cc1	–[14.2 µM]	?	–	–	–
CCOc1ccc(NC(=O)c2c(NC(=O)c3ccccc3Br)sc3c2CCC(C)C3)cc1 (configuration not stated)	·	?	–	39.8µM	–
O=[N+]([O-])c1ccc(-[n+]2ccc3ccccc3c2)c([N+](=O)[O-])c1	·	–	·	79.4µM	·
Cn1c(SCC(=O)Nc2ccccc2)nnc1-c1ccccc1	·	–	–	–	–
Oc1c(Cl)cc(Cl)c2c1NCCC2	–	–	–	32µM	–
CC(=O)OC1CC(OC(C)=O)[C@]2(C)C(CC(=O)[C@]3(C)C2CC[C@@]2(C)C(c4ccoc4)OC(=O)C4O[C@@]423)C1(C)C (some centres not stated)	22µM	–	–	28µM	–
CCOc1ccc(C(C)NC(=S)NC2CCCCC2)cc1OCC (configuration not stated)	–	–	–	–	–
Cc1cccn2c(=O)c3cc(C(=O)NC4CCCCC4)c(=N)n(Cc4ccccc4)c3nc12	·	15.8µM	·	–	·
O=C(O)[C@@H]1[C@@H]2C[C@@H]3[C@@H](OC(=O)[C@@H]31)[C@H]2Br	–[14.2 µM]	·	·	·	·
